# Shown are actives, neighbours in structure and some others; about 2.1% of the full set was active somewhere.
# Shn3 inh set2: Schnurri-3 reporter inhibition in Clone20 osteoblasts; 0.52% of 360,000 active; Clone20 osteoblast Shn3 3'UTR firefly luciferase, 24 h; AID 588674; inhibition, % at 12.5 µM;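 active = mean inhibition of at least 75% with every replicate also reaching 75%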;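 also: 0% = median of neutral control wells and 100% = pilot-screen positive control compound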
# LMP1 NFkB inh: reduces LMP1-driven NF-kappaB luciferase signal; LMP1-induced NF-kappaB luciferase reporter cells, luminescence; inhibition, % at 12.5 µM; 0.69% of 350,000 active; in the data active = inhibition above about 41%;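 also: 0% = neutral control wells and 100% = reference inhibitor control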
# TRPM1 prom inh: MITF TRPM1 promoter inhibition in SK-MEL-5 cells | SK-MEL-5 TRPM1 promoter luciferase, 24 h | inhibition, % at 12.5 µM | 0.83% of 330,000 active | AID 488899;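 active = mean inhibition across replicates of 60% or more, whatever share of single replicates reaches that level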
# PAX8 reporter: PAX8 transcriptional activity inhibition. RMG-I TPO-luciferase reporter, SteadyGlo, 24 h. inhibition, % at 12.6 µM. 1.2% of 360,000 active;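 active = mean replicate inhibition at least 60% with every replicate also reaching 60%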;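 also: luciferase light reporting Pax8 driven TPO promoter activity; plate controls were median of neutral control wells for no effect and mitoxantrone controls for full effect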
# aSyn 5UTR inh: 5' untranslated region of α-synuclein, MLPCN primary screen; alpha-synuclein 5'UTR reporter, inhibitor activity; inhibition, % (tested at 7.5 µM); 0.82% of 300,000 active; AID 1813; in the data active = inhibition above about 60%;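 also: H4 neuroglioblastoma cells stably carrying SNCA 5'UTR luciferase fusion; 0% = DMSO wells and 100% = positive control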
# Active calls of the source: *; ? = inconclusive; nt = no result given; ! = a repeat was not active.
SMILES,Shn3 inh set2,LMP1 NFkB inh,TRPM1 prom inh,PAX8 reporter,aSyn 5UTR inh
O=C1NC(=S)NC1=Cc1ccc2c(c1)CCC2,-6,93*,-21,-38,nt
Cn1nnnc1Sc1ncnc2scc(-c3ccccc3)c12,8,34,36,91*,-59
CCOc1cccc(NCc2cc3c(C(C)(C)C)nn(-c4ccccc4)c3[nH]c2=O)c1,8,-17,6,nt,43
CCN1/C(=C/c2cc[n+](C)cc2)C=Cc2cc(C)ccc21,80,30,70*,59,nt
C[C@H]1CCCCO[C@H](CN(C)C(=O)NC2CCCCC2)[C@@H](C)CN([C@@H](C)CO)C(=O)c2cc(NS(=O)(=O)c3ccc(Cl)cc3)ccc2O1,nt,nt,nt,71*,nt
O=C(Nc1ccc(F)cc1)N1CCCCN2[C@@H](CO)[C@H](c3ccc(-c4ccccc4F)cc3)[C@@H]2C1,nt,nt,nt,10,nt
N=C(N)c1ccccc1,-9,82*!,-1,21,-35
O=S(=O)(Cc1ccccc1)C1CCCCC1O (configuration not stated),-1,-1,15,-1,16
Cc1ccc(O)c(NC(=O)CN(C)S(=O)(=O)c2ccc(Cl)cc2)c1,-24,-15,7,-17,-55
O=C(Nc1ccccc1)Nc1nnc(-c2ccccc2)o1,-10,-3,-10,-7,-63
CNC(=O)c1nnsc1S(=O)c1ccc(Cl)cc1 (configuration not stated),97*,8,?,56,-49
Cc1cc(C(=O)COc2cccnc2[N+](=O)[O-])c(C)n1-c1ccccc1F,15,?,33,-9,67*
O=C(Cn1c(=O)sc2ccccc21)NCc1ccco1,-12,0,-7,nt,-21
C=CCn1nc([N+](=O)[O-])nc1Sc1cccc2cccnc12,89*,-1,44,nt,-8
CCOC(=O)c1cn2nc(N3CCCC3)ccc2n1,25,53*,17,29,48
COc1ccccc1Oc1ccc(N/C=C/C(=O)C(C)(C)C)cc1,7,5,12,9,8
Cc1noc(C)c1S(=O)(=O)N(C)C[C@H]1Oc2ccc(NC(=O)c3ccncc3)cc2CC(=O)N([C@H](C)CO)C[C@H]1C,nt,nt,nt,-36,nt
CCC1=NNC(=O)C(CC(=O)Nc2ccccc2)c2cc(OC)c(OC)cc21 (configuration not stated),-19,1,-8,8,10
CCOc1ccc(NC(=O)CC2C(=O)N(c3ccc(OCC)cc3)C(=S)N2C2CC2)cc1 (configuration not stated),-7,-1,4,-5,29
COCC#Cc1ccc([C@@H]2[C@H]3CN(S(=O)(=O)c4cccc(OC)c4)CCCCN3[C@H]2CO)cc1,nt,nt,nt,13,nt
COC(=O)c1ccc(Oc2nc(C)cc(Oc3ccccc3)n2)cc1,-4,-8,7,nt,-1
COc1ccc(C(CNC(=O)Nc2ccccc2)N2CCN(C)CC2)cc1 (configuration not stated),3,52*,-3,-30,6
COc1ccccc1/C=C/C(=O)c1ccc(Cl)cc1,-24,68*,-32,nt,-62
Cc1ccc(C(=O)O/N=C(\N)c2ccccn2)c(C)c1,96*,87*,96*,nt,106*
COc1ccc(NC(=O)C2Cc3c(-c4cccc(C(N)=O)c4)ccnc3O2)cc1OC (configuration not stated),30,nt,nt,11,nt
SMILES,Shn3 inh set2,LMP1 NFkB inh,TRPM1 prom inh,PAX8 reporter,aSyn 5UTR inh
CCC(C)(C)c1ccc(OCCCC[n+]2cccc(C)c2C)c(C(C)(C)CC)c1,nt,7,71*,98*,101*
CCCC1=C(C(=O)OCC)C(c2ccc(F)cc2)n2ncnc2N1 (configuration not stated),5,-10,-17,nt,-2
COc1ccc(CNC(=O)c2csc3c2CCCC3)cc1,-9,1,-12,-39,nt
COc1ccc(OCc2cc(C(=O)N(C)Cc3cc(C4CC4)n[nH]3)no2)c(Cl)c1,-64,-26,-82,-118,-189
CCOc1ccc(-c2cc(CCCC(=O)NCc3ccco3)no2)cc1,22,14,12,-1,73*
NC(=O)c1cc([N+](=O)[O-])ccc1NCc1ccc(N)cc1,76,49*,79*,35,nt
CCCn1c(CCC(=O)O)nc2cc(S(=O)(=O)N(CC)CC)ccc21,-4,8,3,3,-3
C[C@@H]1CCCCO[C@H](CN(C)S(=O)(=O)c2cn(C)cn2)[C@H](C)CN([C@@H](C)CO)C(=O)c2cc(NC(=O)C3CCCCC3)ccc2O1,nt,nt,nt,-12,nt
CCCCOc1ccc(/C(O)=C2/C(=O)C(=O)N(Cc3cccnc3)C2c2ccncc2)c(C)c1 (configuration not stated),0,7,-3,0,2
O=C(C1CCC1)N1CC(=O)N2[C@H](CO)[C@H](c3ccc(C#CCc4ccccc4)cc3)[C@H]2C1,nt,nt,nt,83*,nt
CN(Cc1cc2ccccc2[nH]c1=O)S(C)(=O)=O,-3,-6,-4,nt,14
Cc1ccc(Cn2ccsc2=NC(=O)CCl)cc1,5,7,42,114*,nt
COc1ccc(-c2sc3ccc(N4CCOCC4)cc3c2C#CCCO)cc1,-11,-80,-6,65*,nt
O=C(/C=C/c1ccncc1)c1ccc(NC(=O)c2ccccc2F)cc1,89*,10,12,nt,nt
Cc1c(C)c2cccnc2c2ncccc12,83,86*,83*,nt,nt
C=C1C(=O)O[C@@H]2[C@H]1CC[C@H](C)[C@]1(O)CCC(=O)[C@@]21C,-15,16,40,89*,-3
Cc1ccc(NC(=O)Cn2ncc(Cl)c(Cl)c2=O)cc1S(=O)(=O)N1CCCCC1,47,-12,97*,90*,nt
COc1cc(C2c3cc4c(cc3C(OC3OC5COC(c6cccs6)OC5C(O)C3O)C3COC(=O)C23)OCO4)cc(OC)c1O (configuration not stated),94*,75*,76*,69*,82*
O=C(CNC(=O)c1ccccc1O)N/N=C/c1cc(Br)ccc1OC(=O)/C=C/c1ccco1,nt,nt,nt,42,68*
COc1ccccc1CNC(=O)C[C@H]1CC[C@@H]2[C@H](COC[C@@H](O)CN2C(=O)Nc2ccc(Cl)cc2)O1,nt,nt,nt,-16,nt
COc1ccc(Cl)cc1NC(=O)CN(C)CC(=O)Nc1ccccc1N1CCOCC1,3,5,16,42,112*
Cc1ccc(S(=O)(=O)CC(CN2CCCCC2)N2CCCCC2)cc1 (configuration not stated),-16,19,69*,90*,-25
CN(c1ccccc1)S(=O)(=O)c1ccc(NC(=O)c2nc(S(C)(=O)=O)ncc2Cl)cc1,99*,-3,100*,133*,16
O=C(/C=C/c1ccccc1)NC(=S)NNC(=O)c1cnccn1,57,30,7,31,87*

# Compound activity deposited in PubChem BioAssay by Broad Institute.
